Pol kappa inh: inhibitors of human DNA polymerase kappa | purified Pol kappa, fluorescent DNA synthesis assay, 10 min | Potency, µM (doses to about 107 µM), inactives show top-dose activity, negative = inhibition, usual class: inhibitors | hit rate 0.53% among 400,000 | AID 588579; further: on the % scale 0 is the no-effect control and ±100 the full control effect
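Here, compound and 10 nM enzyme are combined for 15 min at room temperature; adding 50 nM substrate (final) starts DNA synthesis, tracked by fluorescence at 0 and 10 min against buffer-only wells.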
TDP1 inh: inhibitors of human tyrosyl-DNA phosphodiesterase TDP1; Q9NUW8; recombinant TDP1, AlphaScreen DNA substrate cleavage; Potency, µM (top dose mostly 130 µM), without a hit: at the top dose activity change, negative = inhibition, usual class: inhibitors; hit rate 0.28% among 350,000; AID 485290; further: on the % scale 0 is the no-effect control and ±100 the full control effect; nearly all actives have a fitted effect of over 40% in size
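Compounds were preincubated with Tdp1 (1 nM final) for 15 min at room temperature before substrate (15 nM final) started a 5 min reaction; beads (10 ug/ml final) were then added for 10 min before AlphaScreen detection.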
Pol beta inh: inhibitors of human DNA polymerase beta; P06746; Pol beta primer extension/strand displacement, fluorescence kinetic; Potency, µM (top dose mostly 114 µM), without a hit: at the highest dose activity change, negative = inhibition, hits mostly inhibitors; hit rate 1.3% among 340,000; further: on the % scale 0 is the no-effect control and ±100 the full control effect
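Kinetic readout of DNA synthesis with strand displacement by Pol beta. Compound and 10 nM enzyme sit 15 min at room temperature; 50 nM substrate starts the reaction, read immediately and at 10 min.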
Pol iota inh: inhibitors of human DNA polymerase iota; Pol iota fluorescent replication assay, 10 min; Potency, µM (highest dose often 115 µM), for inactives: top-dose activity, negative = inhibition, usual class: inhibitors; hit rate 1% among 390,000
Target sequence (Q9UNA4 whole entry, looked up): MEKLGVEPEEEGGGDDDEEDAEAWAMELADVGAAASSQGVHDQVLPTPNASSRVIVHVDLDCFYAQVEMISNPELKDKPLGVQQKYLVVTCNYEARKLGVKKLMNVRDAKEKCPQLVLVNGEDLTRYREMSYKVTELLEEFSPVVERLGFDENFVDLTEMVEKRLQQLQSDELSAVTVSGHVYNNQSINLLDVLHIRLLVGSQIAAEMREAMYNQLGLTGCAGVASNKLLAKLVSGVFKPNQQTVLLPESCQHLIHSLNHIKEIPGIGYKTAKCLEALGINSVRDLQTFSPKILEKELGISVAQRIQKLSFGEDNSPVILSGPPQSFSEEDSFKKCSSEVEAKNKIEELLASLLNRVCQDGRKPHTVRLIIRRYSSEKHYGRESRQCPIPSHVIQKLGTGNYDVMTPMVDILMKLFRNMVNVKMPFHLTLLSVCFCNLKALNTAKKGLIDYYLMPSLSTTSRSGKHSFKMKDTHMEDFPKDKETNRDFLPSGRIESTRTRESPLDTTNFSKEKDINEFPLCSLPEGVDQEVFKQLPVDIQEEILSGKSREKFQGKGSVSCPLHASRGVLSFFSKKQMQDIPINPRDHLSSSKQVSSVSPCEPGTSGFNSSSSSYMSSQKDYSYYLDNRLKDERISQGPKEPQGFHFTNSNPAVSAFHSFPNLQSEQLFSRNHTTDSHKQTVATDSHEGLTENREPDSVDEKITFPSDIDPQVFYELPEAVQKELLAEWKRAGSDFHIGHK
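Pol iota at 10 nM preincubated 15 min with compounds at room temperature; reaction started with fluorescent substrate, 50 nM final. Fluorescence read kinetically at 0 and 10 min; buffer-only wells as negative control.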
POLH inh: inhibitors of human DNA polymerase eta; hit rate 1.2% among 390,000; Q9Y253; recombinant Pol eta, fluorescent DNA replication assay; Potency, µM (series often up to 114 µM), inactives show top-dose activity change, negative = inhibition, hits mostly inhibitors; further: on the % scale 0 is the no-effect control and ±100 the full control effect
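Fluorescent replication assay: 50 nM final substrate added after a 15 min room-temperature compound preincubation with 10 nM enzyme. Signal taken at 0 min and again at 10 min.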
* marks the source's active call; other numbers are inactive results; ? = inconclusive; . = no result shown; ! = not active in a repeat; [ ] = dose if it differs, or a comment. Most compounds without a hit are left out; they make up all but 2.4% or so of the library. The call rests on the fitted dose curve; in most records, active means well fitted curve in the direction sought with a large enough effect; inconclusive means small, poorly fitted or top-dose-only effect, or another doubt; inactive means no such curve, though single readings can be large; an effect the other way counts as inactive or inconclusive. Potency means the concentration at half of the fitted maximal effect.

SMILES	Pol kappa inh	TDP1 inh	Pol beta inh	Pol iota inh	POLH inh
Cc1cccc(Nc2ccccc2C(=O)O)c1C	14%	0.011µM*!	12%	11%	-2%
COc1ccc(-n2c(C)cc(/C=C3\C(=O)NN(c4ccccc4)C3=O)c2C)cc1	-13%	-3%	?	111%	-4%
CC1(C)CC[C@]2(C(=O)O)CC[C@]3(C)C(=CC[C@@H]4[C@@]5(C)CC[C@H](O)C(C)(C)[C@@H]5CC[C@]43C)[C@@H]2C1	-5%	-1%	0%	1%	-7%
O=C(CSCc1ccccc1)N1CCN(S(=O)(=O)c2cccc(F)c2)CC1	-12%	0%	.	31%	-14%
NS(=O)(=O)c1ccc(CCNC(=O)CSc2ccc([N+](=O)[O-])cc2)cc1	-1%	0%[0.0935 µM]	33%	59%	-21%
CC(=O)Nc1ccc(/C=C/C(=O)c2ccc(-n3nncc3-c3ccccc3)cc2)cc1	-17%	4%	.	?	.
C[C@@H]1O[C@@H](O[C@H]2[C@H](O)[C@@H](O)[C@H](Oc3c(-c4ccc(O)c(O)c4)oc4cc(O)cc(O)c4c3=O)O[C@@H]2CO)[C@H](O)[C@H](O)[C@H]1O	?	6%	.	?	?
COc1cccc(C2c3c(ncn(-c4ccccc4SC)c3=N)Oc3ccc4ccccc4c32)c1 (centres undefined)	.	5%	.	.	.
COC(=O)[C@H](Cc1ccccc1)N(Cc1ccc(C)cc1)S(C)(=O)=O	-11%	.	.	3%	.
O=C(O)CCc1cc(F)c(S(=O)(=O)N2CCN(S(=O)(=O)c3ccc4c(c3)OCCO4)CC2)cc1F	.	2%	.	.	.
CCN(CC)CCNC(=O)c1cc2c(-c3cccc(OC)c3)nn(C)c2s1	14%	0%	71µM*	?	-10%
O=C(NC1CCCCCC1)c1ccco1	89µM*	5%	5%	32µM*	-4%
CCOC(=O)c1c(NC(=O)CSc2nnc(-c3ccccc3C)n2C)sc(C(C)=O)c1C	?	4%	18%	15%	35µM*
O=C(CCN1C(=O)/C(=C/c2ccc3c(c2)OCO3)SC1=S)Nc1ccccc1	-10%	3%	-12%	18%	-15%
Cc1cc(/C=C2\C(=O)NN(c3ccccc3)C2=O)c(C)n1-c1ccccc1O	-24%	.	2%	-13%	-10%
Cc1ccc(CN2CCOCCS2(=O)=O)cc1	-13%	.	.	21%	.
CCCCCC1CCNCC1	1%	.	.	12%	.
COc1cccc(C2c3c(ncn(-c4ccc(F)cc4)c3=N)Oc3ccc4ccccc4c32)c1 (centres undefined)	.	4%	.	.	.
CCOC(=O)C1CCN(CC(=O)Nc2cc(C)c3c(=O)oc4ccccc4c3n2)CC1	0%	2%	10%	5%	-14%
O=C(CCS(=O)(=O)c1ccc(Br)cc1)NC1CCCC1	?	0%	22µM*	-5%	?
CCOC(=O)C(C)N1C(=O)S/C(=C/c2cc(C)n(-c3ccccn3)c2C)C1=O (centres undefined)	89µM*	8%	-3%	-5%	-19%
NC(=O)C(CC(=O)O)NC(=O)[C@@H]1CCCCNc2c(I)cc([N+](=O)[O-])cc2C(=O)N[C@@H](CO)C(=O)NCC(=O)N1 (some centres undefined)	.	-4%	35µM*	.	.
COC(=O)C1=C(C(=O)OC)[C@@H]2N(Cc3ccccc3)c3ccccc3[C@@]23C[C@@H](C(=O)OC)N(S(=O)(=O)c2cccs2)C3=N1	.	11%[21 µM]	.	.	.
O=C1C(Cl)=C(N2CCCCC2)C(=O)C(Cl)=C1c1cnc(N2CCCCC2)s1	-36%	-6%[56.1 µM]	5.6µM*	?	?
COc1cc(OC)cc(N2C(=O)N(Cc3ccc(C(C)(C)C)cc3)c3ccccc3S2(=O)=O)c1	-3%[60.1 µM]	3%	23%	-2%	-7%
CCc1ccccc1NC(=O)CCS(=O)(=O)c1ccc(C)cc1	10%	.	2%	-8%	-1%
O=C1CCC[C@@H]2C[C@@]3(C[C@@H]4CCN1[C@H]24)Nc1cc([N+](=O)[O-])ccc1NC3=NCc1ccccc1	-13%	.	.	1%	.
Cc1cc(N2C(=O)C=CC2=O)c([N+](=O)[O-])cc1C	-6%	6%	0%	-24%	-14%
Cn1c2ccccc2c(=O)c2ccc(C#CC3(N)CCCCC3)cc21	?	.	35µM*	?	-10%
O=C(O)c1ccc2c(=O)n3c(nc2c1)/C(=C/c1ccc(C(F)(F)F)cc1)CC3	4%	.	5%	79µM*	?

Compound activity as filed in PubChem.
